Most compounds without a hit are left out; they make up all but 27% or so of the library.
CYP2C9 inhib: blockers of cytochrome P450 2C9 activity – biochemical, luminescence, ADME assay, primary screen; P11712; CYP2C9 Supersomes, luciferin-H conversion; inhibition, % at 5 µM; 20% of 96,000 active; AID 777, 2007;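 active = blocking of liver enzyme CYP2C9 beyond about 50% at 5 µM, limit read from the data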
CYP2C19 activ: human CYP2C19 activators, primary screen, biochemical, luminescence; recombinant CYP2C19, luciferin-H EGE luminescence; hits give high values; 0 = fully inhibited enzyme, 1 = untreated enzyme; activation factor at 5 µM; 96,000 tested, under 10 active; AID 1025, 2008;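 active = activation factor of at least 2 at 5 µM in the primary screen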;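 note: 0 = wells with 2.5 mM tranylcypromine and 1 = vehicle-only wells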
CYP2C19 inhib: blockers of cytochrome P450 2C19 activity – biochemical, luminescence, ADME assay, primary screen; CYP2C19 Supersomes, luciferin-H EGE luminescence, 30 min; inhibition, % at 5 µM; 21% of 96,000 active; AID 778, 2007;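 active = CYP2C19 inhibition above a set limit at 5 µM in the primary screen, cut at about 50% in these data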;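 note: plate controls were negative control wells for no effect and 2.5 mM tranylcypromine positive control for full effect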
sEH activator: soluble epoxide hydrolase activators, primary screen, biochemical, human sEH. purified human sEH enzymatic activity, activator screen. activation, % at 2 µM. 0.04% of 91,000 active. AID 717, 2007; in the data active = activation above about 37%
Target sequence (P34913 whole entry, looked up): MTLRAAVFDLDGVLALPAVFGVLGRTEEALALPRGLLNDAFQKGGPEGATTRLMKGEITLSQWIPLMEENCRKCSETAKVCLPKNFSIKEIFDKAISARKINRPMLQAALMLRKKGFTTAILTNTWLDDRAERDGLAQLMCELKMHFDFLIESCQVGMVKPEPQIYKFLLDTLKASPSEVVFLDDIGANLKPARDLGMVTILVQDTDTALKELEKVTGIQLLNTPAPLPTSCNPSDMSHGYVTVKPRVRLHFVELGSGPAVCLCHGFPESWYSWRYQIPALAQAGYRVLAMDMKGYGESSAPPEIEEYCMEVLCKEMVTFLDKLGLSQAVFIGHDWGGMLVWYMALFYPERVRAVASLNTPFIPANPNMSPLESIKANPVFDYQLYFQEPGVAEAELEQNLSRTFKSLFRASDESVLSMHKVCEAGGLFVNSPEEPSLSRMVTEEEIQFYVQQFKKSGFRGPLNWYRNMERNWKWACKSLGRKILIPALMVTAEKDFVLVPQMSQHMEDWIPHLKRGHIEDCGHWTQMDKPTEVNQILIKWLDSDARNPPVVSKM
CYP2C9 act: human CYP2C9 activators, primary screen, biochemical, luminescence. Cytochrome P450 2C9 (Homo sapiens), P11712. recombinant CYP2C9, luciferin-H conversion; hits give high values; factor 1 = untreated enzyme, 0 = blocked. activation factor at 5 µM. 1.4% of 96,000 active. AID 1024, 2008;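 active = activation factor of 2 or more for CYP2C9 at a 5 µM dose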;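 note: 0 = sulfaphenazole-blocked wells and 1 = vehicle-only wells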
sEH inh: soluble epoxide hydrolase inhibitors, primary screen, biochemical, human sEH; Bifunctional epoxide hydrolase 2 (Homo sapiens), P34913; recombinant human sEH enzymatic activity assay; inhibition, % at 2 µM; 0.34% of 91,000 active; AID 707, 2007; in the data active = inhibition above about 80%
* hit, by the source's call; . = no result given.

SMILES | CYP2C9 inhib | CYP2C19 activ | CYP2C19 inhib | sEH activator | CYP2C9 act | sEH inh
COc1ccc(CC(=O)Nc2ccc3c(c2)OCO3)cc1S(=O)(=O)N1CCOCC1 | -4.9 | 1 | -4.1 | -25.9 | 1 | 25.5
COc1ccc(CC(=O)NCc2ccc3c(c2)OCO3)cc1 | 68.8* | 0 | 96.8* | 7.9 | 0.3 | -9.3
Cc1cc2nc(C3CCN(CC4COc5ccccc5O4)CC3)[nH]c2cc1C (stereo unspecified) | 41.2 | 0.5 | 53.9* | -14.7 | 0.6 | 13.6
COc1ccc(OC)c(N(CC(=O)O)S(=O)(=O)c2ccc(OC)c(OC)c2)c1 | 10.2 | 1 | 3.2 | . | 0.9 | .
COc1ccc(C2C(C(C)=O)=C(C)N=c3s/c(=C\c4ccco4)c(=O)n32)c(OC)c1 (stereo unspecified) | 77.7* | 0.5 | 52.6* | -9.4 | 0.2 | 8.9
O=C(CC1(O)C(=O)N(Cc2ccc3c(c2)OCO3)c2ccccc21)c1ccccc1 (stereo unspecified) | 3.1 | 0.5 | 48.2 | 4.7 | 1 | -2.5
CS(=O)(=O)N(CC(=O)N1CCCCCC1)c1ccc2c(c1)OCCO2 | -65.3 | 0.8 | 18.5 | 12.7 | 1.7 | -14.9
O=C(CCCN1C(=O)CCC1=O)Nc1ccccc1F | 20.3 | 0.9 | 12.2 | 7.1 | 0.8 | -7.0
O=C(OCCN1CCN(c2ncc(C(F)(F)F)cc2Cl)CC1)c1ccc(F)cc1 | 69.2* | 0.7 | 27.3 | -8.4 | 0.3 | 10.0
CCCOc1ccc(-c2nnc(-c3cccs3)o2)cc1 | . | . | . | 2.4 | . | 0.9
O=C(Nc1ccccc1)c1ccc(S(=O)(=O)NCc2ccco2)cc1 | -9.4 | 1.1 | -14.5 | 12.5 | 1.1 | -14.6
COC(=O)c1c(C)[nH]c(C(=O)COC(=O)Cc2ccc3c(c2)OCCO3)c1C | 81.2* | 0.8 | 20.0 | -1.6 | 0.2 | 1.0
COC(=O)Oc1nsnc1N1CCOCC1 | 44.7 | 1 | 3.5 | -1.5 | 0.6 | -0.4
Cc1oc2cc(O)ccc2c(=O)c1Oc1ccc2ccccc2c1 | -98.0 | 0.8 | 17.8 | -3.2 | 2* | 2.9
CCOC(=O)Cn1c(=O)c2c(nc(Br)n2Cc2ccccc2Cl)n(C)c1=O | . | . | . | -11.1 | . | 11.6
COc1ccc(OC(C)=O)c(C2c3cc(OC)c(OC)cc3CCN2C(C)=O)c1 (stereo unspecified) | 30.1 | 0.7 | 34.6 | . | 0.7 | .

Screens (PubChem)
